# The list is not random: actives were taken first. Their share in the collection is about 1.8%.
# VLA-4 inh: inhibition in a human VLA-4 binding assay; VLA-4 expressing cells, ligand binding flow cytometry; inhibition, % (about 7 µM as worked out from the volumes in the protocol); hit rate 0.2% among 330,000; in the data active = inhibition above about 50%
# MIN6 prolif: induces beta-cell replication in MIN6 cells; MIN6 cells proliferation, ATPlite luminescence, 48 h; cells starved in 0.2% serum; 100% = growth in 10% serum; proliferation, % at 10 µM; hit rate 0.29% among 330,000;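 active = compounds whose signal lies at least 3.5 SD above the mean of all wells on their plate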;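 note: 0% = DMSO-treated cells in low-serum medium and 100% = 10% serum control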
# A3A deaminase: inhibitors of human APOBEC3A DNA deaminase; P31941; recombinant A3A, FAM/TAMRA ssDNA deamination fluorescence; inhibition, % at 20 µM; hit rate 0.41% among 330,000; AID 493011;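 active = at least 40% inhibition at 20 µM here, with at most 30% in a related deaminase screen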;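 note: plate controls were A3A with DMSO for no effect and wells lacking A3A enzyme for full effect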
# NRP1-CendR mod: modulators of CendR peptide binding to human neuropilin-1. FAM-RPARPAR peptide binding to NRP-1, fluorescence polarization. O14786. hit rate 0.85% among 360,000. inhibition, % at 25 µM;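 active = inhibition or corrected inhibition above about 18%, plus a signal ratio from 0.5 to 1.5, limit read from the data, passing the limit was not always enough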
# APOBEC3G inh: blocks human APOBEC3G single-stranded DNA deamination; Q9HC16; recombinant A3G, ssDNA deamination FAM/TAMRA fluorescence; inhibition, % at 20 µM; hit rate 0.28% among 330,000; AID 493012;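 active = inhibition of at least 40% at 20 µM, with no more than 30% in the related APOBEC3A deaminase screen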;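 note: plate controls were DMSO wells with A3G for no effect and wells lacking A3G enzyme for full effect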
# Target sequence (Q9HC16 whole entry, looked up): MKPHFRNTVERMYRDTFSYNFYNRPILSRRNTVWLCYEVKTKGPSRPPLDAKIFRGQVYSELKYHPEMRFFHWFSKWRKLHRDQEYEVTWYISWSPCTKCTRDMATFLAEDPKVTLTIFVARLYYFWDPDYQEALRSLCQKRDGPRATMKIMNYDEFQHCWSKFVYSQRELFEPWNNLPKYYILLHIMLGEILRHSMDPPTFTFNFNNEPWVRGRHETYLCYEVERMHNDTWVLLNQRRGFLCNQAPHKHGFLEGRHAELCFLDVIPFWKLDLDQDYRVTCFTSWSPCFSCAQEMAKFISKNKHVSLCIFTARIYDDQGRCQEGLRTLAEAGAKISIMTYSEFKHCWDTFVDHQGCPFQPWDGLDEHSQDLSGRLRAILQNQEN
# Active calls of the source: *; i = inactive; / = not tested or not shown.
SMILES,VLA-4 inh,MIN6 prolif,A3A deaminase,NRP1-CendR mod,APOBEC3G inh
Cc1cc(NC(=O)c2ccc(S(=O)(=O)Nc3ccccc3)cc2)no1,-12,-1,-1,27*,-1
O=C(Nc1cc2c(cc1Br)OCCCO2)c1cccnc1,10,4,-2,7,-2
O=C(Nc1nc2ccccc2[nH]1)c1ccc(Cl)c(S(=O)(=O)N2CCCC2)c1,7,-2,3,34*,-2
c1ccc2c(-c3nc4ccccc4[nH]3)cccc2c1,/,/,/,-1,/
CC(=O)Nc1ccc(NC(C)=O)s1,14,1,-4,-5,-5
[O-][n+]1cccc2cccc(O)c21,/,/,/,3,/
Nn1c(SCC(=O)N2CCCC2)nnc1C1CCCCC1,/,/,/,-14,/
CCc1ccccc1NC(=O)CNC(=O)CNC(=O)c1cccs1,-2,0,-2,6,-5
CC1(C)OC(=O)C=C[C@]2(C)[C@H]3CC[C@@]4(C)[C@H](C(=O)O)OC(=O)[C@H]5O[C@]54[C@]3(C)C(=O)C[C@@H]12,0,0,-2,22*,-6
CC(C)CS(=O)(=O)C1=NN2C(=N)/C(=C\c3ccc(OC(=O)c4ccco4)cc3)C(=O)N=C2S1,0,-2,-2,-87,-1
CC(=O)OCCNc1cc(SCc2ccco2)c2nonc2c1[N+](=O)[O-],-4,/,/,27*,/
N#Cc1ccc(NC(=O)C2=COCCO2)cc1,-8,-4,-4,-13,-3
COc1ccc(NC(=O)c2cccc(-c3ccc(O)cc3)c2)cn1,-10,0,1,41*,-3
CCc1nc2c(OCc3ccc(F)cc3)cccn2c1N(C)C(=O)C(C)C,/,/,/,-4,/
CC#CCN(Cc1ccco1)C(=O)C1CCC(=O)N(Cc2ccccc2F)C1 (centres undefined),2,-7,0,23*,-9
O=S(=O)(NC1CC1)c1ccc(S(=O)(=O)N(Cc2ccccn2)C2CC2)cc1,-1,-2,-4,1,-5
CCN(C(=O)COC(=O)c1oc2ccc(OC)cc2c1C)C1CCS(=O)(=O)C1 (centres undefined),/,1,-2,4,-6
OCC1OC(n2cnc3c(/C=C(\O)c4ccccc4)ncnc32)C(O)C1O (centres undefined),/,/,/,22*,/
CCc1ccc(C2CC(c3ccccc3)Nc3nc(N)nn32)cc1 (centres undefined),-9,7,2,-10,8
CC(c1ccccc1)N(NC(=O)C(O)(c1ccccc1)c1ccccc1)C(=O)c1ccccc1 (centres undefined),0,0.0*,-2,14,-7
c1ccc2c(CNc3ccc(CNc4ncn[nH]4)cc3)cccc2c1,-8,-1,-17,32*,-5
COc1ccc(Nc2nc3c(C)cccc3cc2C#N)cc1,-8,-1,1,38*,-1
CCc1ccccc1N1CSC2=C(C#N)C(c3cc(OC)c(OC)cc3OC)CC(=O)N2C1 (centres undefined),-3,-3,-3,-13,46*
COc1ccc(NC(=O)/C(=C\c2ccc(F)cc2)NC(=O)c2ccco2)cc1,8,0,-2,-2,-11
CCN(C(=O)CCC(=O)N(CC)c1ccccc1)c1ccccc1,-3,-1,4,-3,-3
SMILES,VLA-4 inh,MIN6 prolif,A3A deaminase,NRP1-CendR mod,APOBEC3G inh
O=C(N[C@@H]1CCC(=O)N(CC[C@H](Sc2ccc(Br)cc2)c2ccccc2)CC1)OCc1ccccc1,-2,-7,5,20*,1
CCOC(=O)N1CCN(C(=O)c2cc(COc3ccc(OC)cc3Cl)on2)CC1,-5,-3,-3,25*,15
O=C(c1ccco1)N1CCN(/C(=N/S(=O)(=O)c2cccs2)c2ccccc2Cl)CC1,8,-4,1,27*,0
C[C@@H]1CN([C@H](C)CO)C(=O)CCCn2nncc2CO[C@@H]1CN(C)S(=O)(=O)c1cccc(F)c1,/,/,/,-8,/
Cc1c(C(=O)Nc2ccc(S(=O)(=O)NCC3CCCO3)cc2)cccc1[N+](=O)[O-] (centres undefined),-5,2,-5,38*,-10
CC(C)N(CCCNC(=O)Cn1ncc2c([nH]c3ccccc32)c1=O)Cc1ccccc1,22,0,-1,26*,-3
CCOC(=O)N1CCN(C(=O)C2CCN(S(=O)(=O)c3ccc(OCC)cc3)CC2)CC1,3,-2,-1,26*,-1
CN(CCCCCC(=O)/C=N/O)Cc1ccccc1,3,2,4,-5,-8

# From PubChem BioAssay
